Results taken from PubChem BioAssay (EPA / NIEHS).
Activity calls are given as the source filed them. The calls were made as follows: active = hit-call score of the fitted dose curve at least 0.9, where 1 is the maximum; inactive = score below 0.9.

Experiment: ATG_PXRE_CIS: Attagene CIS-FACTORIAL HepG2 Assay for human Pregnane X Receptor Element (PXRE) (AID 2282957)
Conditions: HepG2 Attagene CIS-FACTORIAL PXRE reporter, mRNA; actives raise or lower the signal
Experimental: ATG_CIS is a cell-based, multiplexed-readout assay that uses HepG2, a human liver cell line, with measurements taken at 24 hours after chemical dosing in a 24-well plate.ATG_PXRE_CIS is one of 52 assay component(s) measured or calculated from the ATG_CIS assay. It is designed to make measurements of mRNA induction, a form of inducible reporter, as detected with fluorescence intensity signals by Reverse transcription polymerase chain reaction (RT-PCR) and Capillary electrophoresis technology.Data from the assay component ATG_PXRE_CIS was analyzed into 1 assay endpoint. This assay endpoint, ATG_PXRE_CIS, was analyzed with bidirectional fitting relative to DMSO as the negative control and baseline of activity. Using a type of inducible reporter, measures of mRNA for gain or loss-of-signal activity can be used to understand the reporter gene at the transcription factor-level as they relate to the gene NR1I2. Furthermore, this assay endpoint can be referred to as a primary readout, because this assay has produced multiple assay endpoints where this one serves a reporter gene function. To generalize the intended target to other relatable targets, this assay endpoint is annotated to the nuclear receptor intended target family, where the subfamily is non-steroidal.
Human liver HepG2 cells are transiently transfected with multiple reporter transcription units (MRTUs) in 6-well plates using FuGene 6 reagent (Roche; 3 ml FuGene/1 mg DNA). The MRTU constructs are regulated by a cis-regulating element (promoter). […] A major difference between the CIS and TRANS system is that in CIS activities of endogenous TFs are measured, whereas the TRANS assay evaluates changes in activities of exogenous, chimeric NR-Gal4 proteins. […] At the end of 24 hour incubation, total RNA was isolated using TriZol reagent (Invitrogen). The isolated RNA is then reverse-transcribed using oligo(dT) primer and Mo-MLV reverse transcriptase (Invitrogen) with DNAse I (Ambion) treatment for 30 min. The one-tenth of the produced cDNA was amplified by PCR using Taq DNA polymerase (Invitrogen) and two reporter sequence-specific primers. The PCR products were fluorescently labeled by primer extension with 6-arboxyfluorescein (6-FAM) 5'-labeled reporter sequence-specific primer (2 min at 95 C, 20 s at 68 C and 10 min at 72 C) and these products were digested with 5U of HpaI (New England Biolabs) for 2h at 37 C. The fragments were purified using Qiaquick PCR columns (Qiagen), analyzed on an ABI 3130xL genetic analyzer (Applied Biosystems) with peak positions identified by using a set of X-rhodamine (ROX)-labeled MapMarker1000 molecular weight standards (BioVentures). The raw capillary electrophoresis data was processed using Attagraph software (Attagene).

Question: With NC(=O)C(F)(F)C(F)(F)C(F)(F)C(F)F as the compound, how does the outcome read?
Answer: inactive

Question: With CCCCCCCCCCCCCCCCC as the compound, how does the AC50 read?
Answer: 27.2 µM (active)

Question: For O=C1C=CC(=O)N1c1ccc(Cc2ccc(N3C(=O)C=CC3=O)cc2)cc1, which AC50 is on record?
Answer: 26.7 µM (active)

Question: With OCCC(O)CO (stereo not given) as the compound, how does the outcome read?
Answer: inactive

Question: With O=C(F)C1(F)C(F)(F)C(F)(F)C(F)(F)C(F)(F)C1(F)F as the compound, how does the outcome read?
Answer: inactive

Question: Which outcome does the source give for OCCCCl here?
Answer: inactive

Question: With COCCC(=O)OC as the compound, how does the outcome read?
Answer: inactive

Question: For NS(=O)(=O)C(F)(F)C(F)(F)C(F)(F)C(F)(F)C(F)(F)C(F)(F)F, which AC50 is on record?
Answer: 41 µM (active)

Question: With CC(C)Nc1ccc(NC(C)C)c2c1C(=O)c1ccccc1C2=O as the compound, how does the AC50 read?
Answer: 0.21 µM (active)

Question: Which outcome does the source give for O=C(Cl)C(F)(F)C(F)(F)C(F)(F)C(F)(F)C(F)(F)C(F)(F)C(F)(F)F here?
Answer: inactive

Question: With C=C(C)C(=O)OCC(F)(F)C(F)(F)C(F)(F)C(F)F as the compound, how does the outcome read?
Answer: inactive

Question: Which outcome does the source give for O=S(=O)(OCC(F)(F)F)C(F)(F)C(F)(F)C(F)(F)C(F)(F)F here?
Answer: inactive

Question: With CCN(CC)c1ccc(C=O)c(O)c1 as the compound, how does the outcome read?
Answer: inactive

Question: With O=C(c1ccccc1)c1ccc(Cl)cc1 as the compound, how does the AC50 read?
Answer: 27.5 µM (active)

Question: With CCC/C=C/CO as the compound, how does the outcome read?
Answer: inactive

Question: With Cc1cnccn1 as the compound, how does the outcome read?
Answer: inactive

Question: Which outcome does the source give for CCCCOC(=O)C(C)O (stereo not given) here?
Answer: inactive

Question: Which AC50 does the source give for O=C1c2ccccc2C(=O)c2c(Cl)cccc21 here?
Answer: 0.997 µM (active)

Question: For CCCCOC(=O)[C@H](C)O, which outcome is on record?
Answer: inactive

Question: With CCCCCC/C=C/CCCCCCCC(=O)O as the compound, how does the outcome read?
Answer: inactive

Question: With C#CC(O)CCC (stereo not given) as the compound, how does the outcome read?
Answer: inactive

Question: With O=C(O)C(F)(F)C(F)(F)C(F)(F)OC(F)(F)F as the compound, how does the outcome read?
Answer: inactive

Question: Which AC50 does the source give for CCN(CCO)S(=O)(=O)C(F)(F)C(F)(F)C(F)(F)C(F)(F)C(F)(F)C(F)(F)C(F)(F)C(F)(F)F here?
Answer: 9.56 µM (active)

Question: For CC(=O)c1ccccc1N, which outcome is on record?
Answer: inactive

Question: For CCCCCCCCCCCC(=O)Cl, which outcome is on record?
Answer: inactive

Question: Which outcome does the source give for CC(C)C(=O)OCc1ccccc1 here?
Answer: inactive

Question: For C[Si](Cl)(Cl)CCC(F)(F)C(F)(F)C(F)(F)C(F)(F)C(F)(F)C(F)(F)F, which outcome is on record?
Answer: inactive

Question: With O=C(O)C(F)(F)C(F)(F)C(F)(F)OC(F)(C(F)(F)F)C(F)(F)F as the compound, how does the AC50 read?
Answer: 39.8 µM (active)

Question: For O=C(c1ccccc1)c1ccc(O)cc1O, which AC50 is on record?
Answer: 48.6 µM (active)

Question: For O=C=NCc1cccc(CN=C=O)c1, which outcome is on record?
Answer: inactive

Question: For O=C1c2c(O)ccc(Nc3ccc(CCO)cc3)c2C(=O)c2c([N+](=O)[O-])ccc(O)c21, which AC50 is on record?
Answer: 6.06 µM (active)

Question: With Brc1ccccn1 as the compound, how does the outcome read?
Answer: inactive

Question: Which AC50 does the source give for Cc1cc(C)c(O)c(C(C)(C)C)c1 here?
Answer: 27.1 µM (active)

Question: For O=C(O)C(F)(F)OC(F)(F)C(F)(F)OC(F)(F)C(F)(F)OC(F)(F)F, which outcome is on record?
Answer: inactive

Question: Which outcome does the source give for COC(F)(C(F)F)C(F)(F)F (stereo not given) here?
Answer: inactive

Question: For C=CC(=O)OCC(F)(F)C(F)(F)C(F)(F)C(F)(F)C(F)(F)C(F)(F)C(F)(F)C(F)F, which AC50 is on record?
Answer: 38.3 µM (active)

Question: For O=C(O)C(F)(F)C(F)(F)C(F)(F)C(=O)O, which outcome is on record?
Answer: inactive

Question: For c1ccc(C[P+](c2ccccc2)(c2ccccc2)c2ccccc2)cc1, which outcome is on record?
Answer: inactive

Question: With CC(C)(C)c1cc(CCC(=O)NCCCCCCNC(=O)CCc2cc(C(C)(C)C)c(O)c(C(C)(C)C)c2)cc(C(C)(C)C)c1O as the compound, how does the AC50 read?
Answer: 0.169 µM (active)

Question: With CNS(=O)(=O)C(F)(F)C(F)(F)C(F)(F)C(F)(F)C(F)(F)C(F)(F)C(F)(F)C(F)(F)F as the compound, how does the AC50 read?
Answer: 10.4 µM (active)
